# Measured values: PubChem BioAssay (EPA / NIEHS)
# Inconclusive results are not listed. The source made the active and inactive calls. Rule for the calls, unless noted: active = hit-call score of the fitted dose curve at least 0.9, where 1 is the maximum; inconclusive = response in the unintended direction; inactive = score below 0.9.
# How the values were obtained:
# [1] = biological target: Thyroid hormone receptor alpha (Rattus norvegicus) + Thyroid hormone receptor beta (Rattus norvegicus) (UniProt P18113+P63059); assay: TOX21_TR_LUC_GH3_Antagonist_Followup: Tox21 GH3 Thyroid Hormone Receptor Antagonism Luciferase Follow-Up Assay (AID 2283942)
# Procedure, shortened: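 In a GH3 luciferase reporter line, test chemicals spanning 92 uM to 5nM final are co-incubated 24 h with 1.0 nM T3. Activity is expressed as relative luminescence units and analysed relative to DMSO.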
# THRB (gene 7068) [2] = biological target: THRB (gene 7068) (UniProt P10828); assay: TOX21_TRB_BLA_Antagonist_Followup_ratio: Tox21 Thyroid Hormone Receptor beta Antagonism Beta-lactamase (BLA) Follow-Up Assay, Ratio (AID 2283958)
# Procedure, shortened: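 Using charcoal-stripped 2% FBS medium, human TRβ-LBD/GAL4 reporter HEK293T cells received test compounds for 18 h. The endpoint is the cleaved-to-uncleaved substrate ratio (460/530 nm).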
# [3] = TOX21_TRB_BLA_Antagonist_Followup_viability: Viability Assessment in the Tox21 Thyroid Hormone Receptor beta Antagonism Beta-lactamase (BLA) Follow-Up Assay (AID 2283961)
# Procedure, shortened: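 TRβ-bla HEK293T (human TRβ LBD fused to GAL4 DBD), 3,000 cells/well, 2% charcoal-stripped FBS, phenol red-free medium; 18 h compound exposure, 37C; CellTiter-Glo 30 min RT; luminescence, loss-of-signal readout.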
# THRB (gene 7068) [4] = biological target: THRB (gene 7068) (UniProt P10828); assay: TOX21_TRB_COA_Antagonist_Followup_ratio: Tox21 Thyroid Hormone Receptor beta Antagonism through Coactivator Recruitment Follow-Up Assay, Ratio (AID 2283967)
# Procedure, shortened: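 Coactivator (SRC-2) recruitment to purified GST-TRβ ligand-binding domain is monitored by terbium-to-fluorescein energy transfer, emission ratio 520:495 nm. DMSO wells define 0% and T3 wells 100% activity.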
# THRA (gene 7067) [5] = biological target: THRA (gene 7067) (UniProt P10827); assay: TOX21_TRA_COA_Agonist_Followup_ratio: Tox21 Thyroid Hormone Receptor alpha Agonism through Coactivator Recruitment Follow-Up Assay, Ratio (AID 2283948; active = hit-call score of the fitted dose curve at least 0.9, where 1 is the maximum; inactive = score below 0.9)
# Procedure, shortened: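 Follow-up specificity assay in which TRα ligand-binding domain, expressed as a GST fusion, recruits a fluorescein-labelled SRC-2 peptide. Energy transfer from a terbium anti-GST antibody gives the acceptor/donor ratio, fitted upward relative to DMSO.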
# THRB (gene 7068) [6] = biological target: THRB (gene 7068) (UniProt P10828); assay: TOX21_TRB_BLA_Agonist_Followup_ratio: Tox21 Thyroid Hormone Receptor beta Agonism Beta-lactamase (BLA) Follow-Up Assay, Ratio (AID 2283954)
# Procedure, shortened: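 Agonist mode: compounds (11-point, triplicate) incubated 18 h with HEK293T cells carrying GAL4-DBD/human TRβ-LBD and UAS-β-lactamase. Blue/green (460/530 nm) FRET ratio read after 2 h CCF4-AM loading; CellTiter-Glo viability run in the same plates.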
# [7] = TOX21_TRB_BLA_Agonist_Followup_viability: Viability Assessment in the Tox21 Thyroid Hormone Receptor beta Agonism Beta-lactamase (BLA) Follow-Up Assay (AID 2283956)
# Procedure, shortened: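 Viability was read as CellTiter-Glo luminescence in the same wells as the TRb-bla agonist read-out. HEK293T GAL4-TRb LBD cells were treated for 18 h (37C, 5% CO2) at 11 concentrations in triplicate. Fits were bidirectional versus DMSO baseline.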
# THRB (gene 7068) [8] = biological target: THRB (gene 7068) (UniProt P10828); assay: TOX21_TRB_COA_Agonist_Followup_ratio: Tox21 Thyroid Hormone Receptor beta Agonism through Coactivator Recruitment Follow-Up Assay, Ratio (AID 2283963; active = hit-call score of the fitted dose curve at least 0.9, where 1 is the maximum; inactive = score below 0.9)
# Procedure, shortened: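 GST-TRb LBD 5.0 nM + 0.10% BSA + cpd; add fluorescein-SRC-2 200 nM / Tb anti-GST Ab 2 nM; TR-FRET ex 340, em 520:495; norm DMSO 0%, T3 100%.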
# [9] = biological target: Retinoic acid receptor RXR-alpha (Homo sapiens) (UniProt P19793); assay: TOX21_TR_RXR_BLA_Agonist_Followup_ratio: Tox21 Thyroid Hormone Receptor beta Retinoid X Receptor alpha (RXRa) Agonism Beta-lactamase (BLA) Follow-Up Assay, Ratio (AID 2283968)
# Procedure, shortened: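 Agonism is scored as an increase in the 460:530 nm beta-lactamase substrate ratio over DMSO in RXRa-UAS-bla HEK293T cells exposed for 16 h to 11 compound concentrations.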
# THRA (gene 7067) [10] = biological target: THRA (gene 7067) (UniProt P10827); assay: TOX21_TRA_COA_Antagonist_Followup_ratio: Tox21 Thyroid Hormone Receptor alpha Antagonism through Coactivator Recruitment Follow-Up Assay, Ratio (AID 2283953)
# Procedure, shortened: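 We measured antagonism of T3-type coactivator recruitment using a TR-FRET ratio (emission 520 and 495 nm) between a Tb-labelled anti-GST antibody on TRα LBD (2.5 nM) and SRC-2 peptide (200 nM). Activity was scaled between DMSO and T3 wells.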
# THRB (gene 7068), sequence (P10828 whole entry, looked up, the tested form may be a part): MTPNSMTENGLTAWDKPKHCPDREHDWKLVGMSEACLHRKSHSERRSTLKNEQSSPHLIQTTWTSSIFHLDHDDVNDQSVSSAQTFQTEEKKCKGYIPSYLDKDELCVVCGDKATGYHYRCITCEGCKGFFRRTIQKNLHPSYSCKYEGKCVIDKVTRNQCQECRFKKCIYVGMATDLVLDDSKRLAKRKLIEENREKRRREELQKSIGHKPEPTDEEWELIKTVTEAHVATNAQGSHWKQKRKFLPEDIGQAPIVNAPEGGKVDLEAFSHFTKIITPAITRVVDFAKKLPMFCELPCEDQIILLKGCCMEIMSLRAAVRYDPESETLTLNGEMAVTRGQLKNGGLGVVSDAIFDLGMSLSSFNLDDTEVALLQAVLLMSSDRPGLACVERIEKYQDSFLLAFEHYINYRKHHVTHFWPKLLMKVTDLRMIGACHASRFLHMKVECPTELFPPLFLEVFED
# THRA (gene 7067), sequence (P10827 whole entry, looked up, the tested form may be a part): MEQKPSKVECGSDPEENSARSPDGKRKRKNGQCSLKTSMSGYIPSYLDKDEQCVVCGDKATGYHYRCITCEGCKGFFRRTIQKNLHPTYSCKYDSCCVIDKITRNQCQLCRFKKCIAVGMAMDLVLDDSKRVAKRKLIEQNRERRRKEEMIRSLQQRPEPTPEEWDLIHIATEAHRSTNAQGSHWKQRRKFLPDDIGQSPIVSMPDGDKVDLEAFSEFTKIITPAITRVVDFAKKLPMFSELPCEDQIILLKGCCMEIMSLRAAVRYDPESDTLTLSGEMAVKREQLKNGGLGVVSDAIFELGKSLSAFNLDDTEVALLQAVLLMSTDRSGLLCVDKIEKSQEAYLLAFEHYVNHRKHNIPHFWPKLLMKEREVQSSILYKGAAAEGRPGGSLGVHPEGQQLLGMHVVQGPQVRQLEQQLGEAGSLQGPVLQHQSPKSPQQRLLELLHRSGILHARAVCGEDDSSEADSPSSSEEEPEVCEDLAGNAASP
# Retinoic acid receptor RXR-alpha (Homo sapiens), sequence (P19793 whole entry, looked up): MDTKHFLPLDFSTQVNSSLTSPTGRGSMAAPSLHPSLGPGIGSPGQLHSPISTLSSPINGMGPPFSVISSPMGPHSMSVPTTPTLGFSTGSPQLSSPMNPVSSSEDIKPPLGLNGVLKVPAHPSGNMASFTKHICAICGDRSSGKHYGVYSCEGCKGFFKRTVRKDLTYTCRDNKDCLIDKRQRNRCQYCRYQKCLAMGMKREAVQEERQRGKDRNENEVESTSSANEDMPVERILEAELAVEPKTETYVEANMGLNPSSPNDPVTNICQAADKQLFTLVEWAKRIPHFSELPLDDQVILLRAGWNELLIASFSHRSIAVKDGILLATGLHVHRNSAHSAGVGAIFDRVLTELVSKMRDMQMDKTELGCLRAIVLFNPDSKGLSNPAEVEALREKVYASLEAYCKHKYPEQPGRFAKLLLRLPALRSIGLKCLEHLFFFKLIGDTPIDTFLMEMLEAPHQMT
compound,measurement,setting,value
C=C(C)[C@H]1Cc2c(ccc3c2O[C@@H]2COc4cc(OC)c(OC)cc4[C@@H]2C3=O)O1,AC50,[1],5.29 µM (active)
same,AC50,THRB (gene 7068) [2],1.52 µM (active)
same,AC50,[3],6.16 µM (active)
same,outcome,THRB (gene 7068) [4],inactive
C[N+]1(C)CCCCC1,outcome,THRA (gene 7067) [5],inactive
same,outcome,THRB (gene 7068) [6],inactive
same,outcome,[7],inactive
same,outcome,THRB (gene 7068) [8],inactive
same,outcome,[9],inactive
CON=C(C(=O)OC)c1ccccc1CON=C(C)c1cccc(C(F)(F)F)c1,outcome,THRB (gene 7068) [2],inactive
same,outcome,[3],inactive
same,outcome,THRB (gene 7068) [4],inactive
CSC1=N[C@@](C)(c2ccccc2)C(=O)N1Nc1ccccc1,outcome,[1],inactive
same,outcome,THRA (gene 7067) [10],inactive
same,outcome,THRB (gene 7068) [2],inactive
same,outcome,[3],inactive
same,outcome,THRB (gene 7068) [4],inactive
